FBW7 act = human FBW7 E3 ligase activation, primary screen. Q969H0. AlphaScreen FBW7–phospho-cyclin E peptide binding, activator screen. normalized activity (activation), % at 26.1 µM. actives 0.13% (n = 650,000); in the data active = normalized activity above about 1.9%;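 note: purified mutant Fbw7 with reduced substrate affinity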
TEAD-YAP inh = TEAD-YAP interaction inhibition; HEK-TIYL cells, TEAD-Gal4/YAP UAS-luciferase luminescence; inhibition, % at 9.12 µM; actives 1.4% (n = 640,000); AID 1259422; in the data active = inhibition above about 32%;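 note: 0% = median of test compound wells and 100% = reference inhibitor wells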
GPR151 ag = activates the human receptor GPR151; activation, % at 11.2 µM; Q8TDV0; PathHunter beta-arrestin GPR151 cells, luminescence; actives 1% (n = 650,000); AID 1508602; in the data active = activation above about 4.9%;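 note: 0% = median of compound wells and 100% = cells with positive control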
Target sequence (Q8TDV0 whole entry, looked up): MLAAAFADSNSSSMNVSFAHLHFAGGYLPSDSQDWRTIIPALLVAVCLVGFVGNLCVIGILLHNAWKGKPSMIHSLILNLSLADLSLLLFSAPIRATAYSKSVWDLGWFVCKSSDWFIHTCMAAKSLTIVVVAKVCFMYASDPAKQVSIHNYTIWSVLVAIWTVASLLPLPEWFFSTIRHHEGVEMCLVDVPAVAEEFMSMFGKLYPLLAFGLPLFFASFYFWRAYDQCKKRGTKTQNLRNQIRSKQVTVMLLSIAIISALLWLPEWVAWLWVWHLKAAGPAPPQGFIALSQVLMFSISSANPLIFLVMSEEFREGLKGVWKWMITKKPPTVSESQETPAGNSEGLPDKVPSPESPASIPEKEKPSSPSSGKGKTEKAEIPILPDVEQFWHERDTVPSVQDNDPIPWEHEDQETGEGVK
MITF inh = blocks human microphthalmia-associated transcription factor. AlphaScreen MITF homodimerization, bead proximity signal. AID 1259374. O75030. inhibition, % at 2.6 µM. actives 0.91% (n = 650,000); in the data active = inhibition above about 50%;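 note: 0% = vehicle wells with protein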
An asterisk follows results filed as active; · = no result given. This is a sample that favours compounds with a hit; in the whole collection about 3.5% have one here.

SMILES	FBW7 act	TEAD-YAP inh	GPR151 ag	MITF inh
O=C1C2CCC1C(N1CCCC1)CC2 (configuration not stated)	0.0	1.1	-0.8	14.3
CN(C)c1ccc(-c2cc[n+](C)cc2)cc1	0.1	55.9*	2.5	16.9
CC(=O)c1ccc(N2CCN(Cc3cccc(O)c3)CC2)cc1	-0.2	-2.7	0.1	30.8
N#CC(C#N)=Cc1cc(C=C(C#N)C#N)c(O)o1	-0.6	13.7	0.6	83.7*
O=c1oc2ccccc2c(O)c1C(c1ccc(O)c(O)c1)c1c(O)c2ccccc2oc1=O	-0.1	0.0	0.8	1.4
CCn1nc(-c2ccccc2)nc2c(=O)n(C)c(=O)nc1-2	-1.6	-32.3	-8.5	4.8
CCOC(=O)C1C2NC(=S)N(c3ccc(Cl)cc3)C1(C)Oc1c(OC)cccc12 (configuration not stated)	-0.6	61.5*	1.2	25.8
CCOC(=O)C12OC1(c1ccc(CC)cc1)C(=O)c1ccccc1C2=O (configuration not stated)	0.1	36.6*	0.2	21.3
COc1ccc(O)c(CN2CCN(Cc3ccccc3)CC2)c1	-0.1	4.1	-0.8	-1.4
CCOC(=O)C1C2NC(=S)N(c3cccc(Cl)c3)C1(C)Oc1c(OCC)cccc12 (configuration not stated)	-0.2	1.7	1.3	47.7
O=C(Cc1ccccc1)N1CCN(Cc2cccc(Cl)c2)CC1	-0.3	15.1	-1.1	45.5
CCOc1ccc(N2C(=O)/C(=C/c3ccc(Br)o3)C(=O)NC2=S)cc1	-0.2	9.8	-1.6	79.4*
CN1C(=O)NC(=O)/C(=C/c2ccc(Br)o2)C1=O	-0.4	9.7	0.6	70.9*
O=C1NC(=S)N(Cc2ccco2)C(=O)/C1=C\c1cccs1	-0.6	-2.4	1.6	82.0*
Cc1cc(C)n2nc3c(c(C)cc(C)[n+]3-c3ccccc3)c2n1	0.3	33.4*	0.9	15.7
CCN(CC)c1ccc(CNC(C)C(O)c2ccccc2)cc1 (configuration not stated)	-0.1	53.1*	-1.2	3.0
O=C1NC(=S)NC(=O)C1=Cc1ccc(-c2ccc(C(=O)O)cc2)o1	0.0	-1.0	-0.7	63.4*
O=C(O)C1C2CC3CC(C2)CC1(n1ncc(Nc2ccccc2)c(Cl)c1=O)C3 (configuration not stated)	0.6	14.1	0.3	9.7
Cc1ccc2oc(C(=O)OC(C)C(C)CN(C)C)cc2c1 (configuration not stated)	2.5*	16.9	-1.7	9.9
O=[N+]([O-])c1cccc(CN2CCN(Cc3ccccc3)CC2)c1	0.0	2.3	-0.8	35.7
CCOC(=O)C1C2NC(=S)N(c3ccc(Cl)cc3)C1(C)Oc1ccc(OC)cc12 (configuration not stated)	-0.5	50.5*	-0.8	19.4
CCc1ccc(CNCCc2c[nH]c3ccccc23)cc1	-0.3	3.1	0.0	18.8
C[C@@H]1O[C@@H](O[C@@H]2C=C3CCC4C(CC[C@]5(C)[C@@H](c6ccc(=O)oc6)CC[C@]45O)[C@@]3(C)CC2)[C@H](O)[C@H](O)[C@H]1O (some centres not stated)	-0.1	·	10.1*	4.8
O=C(c1ccc2c(c1)ncn2C1CCCCCC1)N1CCC2(CC1)OCCO2	0.1	-11.3	0.0	-0.5
COc1ccc(/C=C2\CCCc3c(-c4ccccc4)cc(-c4ccccc4)[n+](C)c32)cc1	-0.1	91.7*	0.8	-3.5
COc1cc(NC(=O)CN2C(=O)C(C)N=C(c3ccccc3)c3ccccc32)cc(OC)c1 (configuration not stated)	-0.3	37.5*	-0.2	4.8
Cc1ccccc1CN1CCN(c2ccc(Cl)cc2)CC1	-0.1	-2.0	-0.2	-4.7
C[N+]1(C)CCc2cc3c(cc2[C@H]1[C@@H]1OC(=O)c2c1ccc1c2OCO1)OCO3	0.9	-3.8	4.1	19.5
CC(C)N(C(=O)CCl)c1ccccc1	-0.1	33.5*	1.2	-1.7

From PubChem
